Screening data from PubChem BioAssay.
Not all results are given here.
aSyn 5UTR act: Activators via SNCA 5'UTR binding, MLPCN. alpha-synuclein 5'UTR reporter, activators screen. activity score, % (tested at 7.5 µM), hits read low. 300,000 tested, 7.1% active. AID 1814; in the data active = activity score below about -60%
Numbers without * were called inactive.

SMILES | aSyn 5UTR act
O=C(Sc1cccc2cccnc12)c1ccccc1Br | -241.6*
CCOC(=O)/C(C#N)=C/c1c(N2CCN(c3ccccc3)CC2)nc2ccccn2c1=O | -62.1*
O=C1c2ccc3c4c(ccc(c24)C(=O)N1c1cccc(O)c1)C(=O)N(c1cccc(O)c1)C3=O | 68.1
COc1nc(-c2ccccc2)ccc1-c1noc(-c2ccco2)n1 | -167.5*
O=C(N/N=C/c1ccccc1O)NC12CC3CC(CC(C3)C1)C2 | -167.5*
O=C(Nc1ccc(-c2nc3cccnc3s2)cc1)c1ccc(Cl)nc1 | -150.9*
Clc1cccc(Cl)c1/C=C/c1ccn[nH]1 | -232.3*
CC(C)(C)NC(=S)NNC(=O)c1ccc2ncccc2c1 | -133.8*
C/C(=N\NC(=O)c1cc2ccccc2cc1O)c1ccccn1 | 87.9
Cc1ccc(NC(=O)c2ccc(OC(=O)COc3cccc(Cl)c3)cc2)cc1 | -129.6*
CC1=NN(c2nc(-c3ccc(C)cc3)cs2)C(=O)C1N=Nc1ccc(C(N)=O)cc1 (stereo not given) | 86.5
Cc1ccc(-c2cc(-c3ccccc3)nc(Cl)n2)cc1 | -72.0*
O=C(COc1ccc(F)cc1)c1ccc2c(c1)CCCC2 | -133.5*
O=C(OCC(=O)N1CCCC1=O)c1nc(Cl)c(Cl)c(Cl)c1Cl | -131.2*
N/C(=N\OC(=O)c1cccc(Br)c1)c1ccncc1 | -137.9*
COC(=O)Cn1c(=NC(=O)c2cccc(OC)c2)sc2cc(OC)ccc21 | -87.5*
Cc1cc(/C=C2/C(=O)NN(c3ccccc3)C2=O)c(C)n1-c1ccc(O)cc1 | -138.2*
O=C(COc1ccccc1Cl)c1ccc2c(c1)CCCC2 | -200.9*
CCCSc1ccc(C(=O)Nc2ccc(F)cc2F)cn1 | -86.6*
CC(=O)OCC(=O)Nc1ccc(N=Nc2ccccc2)cc1 | -142.9*
Oc1ccc(-c2csc(-c3ccccc3)n2)cc1O | -224.5*
C=CCSc1nnc(-c2ccc(Cl)cc2Cl)o1 | -78.5*
O=C(Cc1c[nH]c2ccccc12)N1CCc2ccccc21 | -62.7*
O=C(Nc1ccc2nc(-c3cccs3)[nH]c2c1)c1ccco1 | -183.2*
CCCOc1ccc(/C=N/Nc2cccc([N+](=O)[O-])c2)c(O)c1 | -164.3*
SMILES | aSyn 5UTR act
O=C(NCc1cccnc1)c1cc(-c2cccs2)on1 | -91.7*
COc1ncccc1-c1nnn(-c2ccc(F)cc2)n1 | -97.0*
COc1ccc(Nc2cc(Nc3cccc(OC)c3)ncn2)cc1 | -80.0*
Cc1cc(OCc2cc(C(=O)N(C)CC3CCOCC3)no2)cc(C)c1Cl | -71.6*
CCOC(=O)C1(Cc2cccc(Cl)c2)CCCN(C(=O)c2ccnn2C)C1 (stereo not given) | -84.8*
COc1cc(/C=N/N2CCOCC2)ccc1OCc1ccccc1 | -107.4*
CC(/C=C/c1ccc(N(C)C)cc1)=N\N=C1\NC(=O)CC(C(=O)Nc2ccccc2)S1 (stereo not given) | -73.0*
Nc1ccc2c(c1)sc1ccccc12 | -147.9*
O=C(Cc1ccc(Cl)cc1)Nc1ncc([N+](=O)[O-])s1 | -131.1*
CCc1cccc(NC(=O)c2sc3nc4n(c(=O)c3c2C)CCC4)c1 | -136.5*
Oc1ccc(Nc2nc(N3CCCC3)c3ccccc3n2)cc1 | -579.1*
CC1CCc2nc(NC(=O)Cc3cccs3)sc2C1 (stereo not given) | -160.1*
C/C(=N\NC(=O)c1ccc2c(c1)OCO2)c1ccc2c(c1)OCO2 | -83.4*
Cc1ccc(Nc2nc3ccccc3[nH]2)nc1 | -219.9*
Cc1ccsc1C(=O)OCC(=O)NCCC1=CCCCC1 | -81.0*
O=c1oc(Nc2cccc(Cl)c2)nc2ccccc12 | -84.6*
Cc1cc(/C=C(\C#N)C(=O)NC2CCCCCC2)c(C)n1C | -74.0*
COc1cc2ccccc2cc1C(=O)N/N=C/c1ccc2c(c1)OCO2 | -163.5*
O=C(Nc1ccc(C(F)(F)F)cc1)c1ccc2nc[nH]c2c1 | -78.1*
COc1cccc(/C=N/NC(=O)N/N=C/c2cccc(OC)c2O)c1O | 53.0
CCSc1ccc(NC(=O)c2cccnc2)cc1 | -66.1*
CC(=O)N1N=C(c2ccc(C)cc2)OC1c1cccnc1 (stereo not given) | -75.2*
O=C(Nc1nccs1)c1ccc(-c2ccccc2Cl)o1 | -286.5*
O=c1c2ccccc2c(C=Nc2ccc(O)cc2)c(O)n1Cc1ccccc1 | -110.7*
c1coc(-c2nnc(NC3=NCCC3)o2)c1 | -70.4*
SMILES | aSyn 5UTR act
COc1cc(Cl)cc(/C=C/c2ccc3ccccc3n2)c1OC(C)=O | -126.7*
Cc1cc(N2CCN(C(=O)c3ccco3)CC2)n2ncc(-c3ccccc3)c2n1 | -78.5*
O=C(N[C@H]1CC1c1ccccc1)c1ccc([N+](=O)[O-])cc1 (stereo not given in full) | -106.7*
Cc1occc1C(=O)Nc1sc2c(c1C(N)=O)CCCCC2 | -175.6*
COc1ccc2c(c1)C(=O)c1ccccc1CO2 | -242.4*
O=C(Nc1nc(-c2ccccc2)cs1)Nc1ccc(F)cc1F | -63.4*
C=CCSc1nc2c(cnn2-c2ccccc2)c(=O)n1N | 74.2
CSc1ccc(CNc2ccc(C)c(C)c2)cc1 | -139.1*
COc1ccccc1-n1cc2c([N+](=O)[O-])cc([N+](=O)[O-])cc2n1 | -69.2*
COc1ccc(/C=N/Nc2nnc(Cc3ccccc3)c(=O)[nH]2)cc1OC | -67.5*
COc1ccc(/C=C/C(=O)Nc2cccnc2Cl)cc1 | -224.2*
O=C(Nc1c(Cl)ccc2nsnc12)c1ccc([N+](=O)[O-])o1 | -202.7*
COc1ccc(NC(=S)Nc2ncccc2C)cc1OC | -106.6*
Cc1cccc(Nc2nc(-c3ccccc3)c(C(=O)Nc3cccnc3)s2)c1 | -142.9*
O=C(NC(=S)Nc1ccc2ncccc2c1)c1ccccc1 | -137.1*
COc1ccc(-c2ccc(SCC(=O)Nc3nnc(C)s3)nn2)cc1 | -87.4*
Cc1cc(C)cc(NC(=S)Nc2ccccn2)c1 | -104.5*
Cc1cccc(N/N=C/c2ccncc2)c1 | -108.7*
CCOC(=O)/C(C#N)=C/c1cc2ccccc2nc1Cl | -79.7*
O=C(Nc1cccs1)Nc1ccccc1Br | -89.4*
CCN(CC)S(=O)(=O)c1ccc(NC(=O)c2ccccn2)cc1 | -119.9*
Cc1csc2ncc(C(=O)Nc3ccccc3F)c(=O)n12 | -205.2*
O=c1oc2ccccc2cc1-c1ccc(O)cc1 | -101.1*
NC(=O)N/N=C/c1sc(N2CCCCC2)nc1-c1cccs1 | -66.6*
C(=C\c1ccccc1)/CSc1ccccn1 | -186.8*
SMILES | aSyn 5UTR act
CC(C)NC(=O)CCCOc1ccc(Cl)cc1Cl | -67.6*
O=C(CSc1ccccn1)Nc1nc2ccccc2s1 | -62.6*
c1ccc(Sc2ncnc3c2oc2ccccc23)nc1 | -194.6*
O=C(Nc1ccc2ccccc2c1)c1cnccn1 | -129.2*
O=C(NNc1nc(-c2ccc(Cl)cc2)cs1)c1ccco1 | -72.6*
Cc1cc(C(=O)NNC(=S)NC(=O)/C=C/c2ccccc2Cl)n[nH]1 | -94.2*
O=C(CSCc1ccccc1)Nc1cccc(F)c1 | -127.5*
COC(=O)c1c(C)[nH]c(C(=O)/C=C/c2ccccc2Cl)c1C | -301.8*
Cc1nc2nc(NC(=O)c3ccco3)nn2c(C)c1Cl | -94.5*
COc1cccc(C(=O)Nc2cc3c(cc2C(C)=O)OCCO3)c1 | -71.7*
Cc1ccc(-n2nnc(-c3cc4ccccc4nc3Cl)n2)cc1 | -148.2*
O=C(NCc1ccccn1)c1ccc(Cn2c(=S)[nH]c3ccc(Br)cc3c2=O)cc1 | 40.4
Cc1ccc(C(=O)c2sc3nc4c(cc3c2N)CCC4)cc1 | -132.4*
CC(=O)c1ccc(Nc2ccc(-c3ccccc3F)nn2)cc1 | -171.8*
CCN(CC(=O)NCc1ccc(F)cc1)C(=O)/C=C/c1ccc(OC)c(S(=O)(=O)NC(C)C)c1 | 63.2
Cn1c(CN2CCCCC2)nc2cc(NC(=O)c3ccccc3)ccc21 | -73.4*
